Screens (PubChem)
This is a sample that favours compounds with a hit; in the whole collection about 2.4% have one here.
PTAP TSG101 blk: blocks PTAP/TSG101 interaction to inhibit HIV-1 budding. Q99816. Fluorescence polarization, FITC-PTAP peptide / Tsg101 binding. Potency, µM (top dose mostly 115 µM), for the others: top-dose activity change, negative = inhibition, actives largely listed as inhibitors. 340,000 tested, under 10 active; active = well fitted inhibition curve with a large enough effect in the main read-out, with a control signal flat, not every such curve was filed as active; inconclusive = small, poorly fitted or top-dose-only effect, or effect the other way, or a change in a side signal; inactive = no such curve, though single readings can be large or run the other way; note: % of control where 0% means no effect
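FP read-out: FITC-PTAP peptide, 50 nM final, binding Tsg101 binding domain, 10 uM final; 20 min, r.t.; 10 mM HEPES pH 7.5, 0.15 M NaCl, 0.01% Tween 20, 3 mM EDTA, 0.1 mM TCEP.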
TDP1 block: blocks human tyrosyl-DNA phosphodiesterase 1. recombinant TDP1, AlphaScreen DNA substrate cleavage. Potency, µM (top dose mostly 130 µM), without a hit: at the highest dose activity change, negative = inhibition, most hits filed as inhibitors. hit rate 0.28% among 350,000. AID 485290; active = well fitted curve in the direction sought with a large enough effect; inconclusive = small, poorly fitted or top-dose-only effect, or another doubt; inactive = no such curve, though single readings can be large; an effect the other way counts as inactive or inconclusive; note: % is set by controls: 0 for no effect and ±100 for the full control effect; nearly all actives have a fitted effect of over 40% in size
Target sequence (Q9NUW8 whole entry, looked up): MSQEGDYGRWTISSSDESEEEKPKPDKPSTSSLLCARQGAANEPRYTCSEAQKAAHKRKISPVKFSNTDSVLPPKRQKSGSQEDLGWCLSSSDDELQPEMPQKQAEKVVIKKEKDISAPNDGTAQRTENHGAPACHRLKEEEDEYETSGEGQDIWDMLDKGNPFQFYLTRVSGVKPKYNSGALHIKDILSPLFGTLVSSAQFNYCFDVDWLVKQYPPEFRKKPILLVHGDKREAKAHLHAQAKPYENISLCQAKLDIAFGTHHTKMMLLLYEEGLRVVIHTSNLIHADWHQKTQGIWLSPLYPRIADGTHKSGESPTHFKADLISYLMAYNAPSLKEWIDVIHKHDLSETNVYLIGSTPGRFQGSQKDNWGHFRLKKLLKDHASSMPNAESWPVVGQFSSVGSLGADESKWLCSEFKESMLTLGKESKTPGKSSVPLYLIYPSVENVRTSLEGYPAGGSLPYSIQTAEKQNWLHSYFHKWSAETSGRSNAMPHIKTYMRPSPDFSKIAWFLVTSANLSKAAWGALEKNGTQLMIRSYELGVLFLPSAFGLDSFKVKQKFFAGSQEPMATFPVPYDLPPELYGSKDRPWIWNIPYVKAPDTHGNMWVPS
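Recombinant human Tdp1 (E. coli-expressed, 1 nM final) preincubated with compounds 15 min at room temperature, then 5'-biotin/3'-phosphotyrosine-FITC DNA substrate (15 nM final) added for 5 min. AlphaScreen beads (10 ug/ml final) added 10 min; cleavage lowers signal.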
ALOX12 inh: blocks human arachidonate 12S-lipoxygenase; P18054; purified 12hLO, xylenol orange hydroperoxide absorbance; Potency, µM (series often up to 108 µM), without a hit: at the highest dose activity change, negative = inhibition, usual class: inhibitors; hit rate 1.1% among 580,000; AID 1671190; active = well fitted curve in the direction sought with a large enough effect; inconclusive = small, poorly fitted or top-dose-only effect, or another doubt; inactive = no such curve, though single readings can be large; an effect the other way counts as inactive or inconclusive; note: % is set by controls: 0 for no effect and ±100 for the full control effect
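Purified human 12hLO at 150 nM in 25 mM Hepes, 0.01% Triton X-100, pH 7.0, preincubated 15 min at room temperature with compound. Reaction started with 40 uM arachidonic acid, 30 min at room temperature. Hydroperoxide measured by Fe-xylenol orange, 573/405 nm absorbance ratio.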
ClpP mod: qHTS Assay for Activators of ClpP. ATP-dependent Clp protease proteolytic subunit (Bacillus subtilis (strain 168)), P80244. purified B. subtilis ClpP, FRET peptide cleavage, 20 min. Potency, µM (top dose mostly 57.5 µM), without a hit: top-dose activity change, negative = active. hit rate 1.9% among 340,000. AID 651965, 2013; active = well fitted falling curve with a large enough effect; inconclusive = small, poorly fitted or top-dose-only effect; inactive = no such curve, though single readings can be large or run the other way; note: the source files actives as falling curves though it sought activators and does not explain the sign; nearly all actives have a fitted effect of over 65% in size
Target sequence (P80244 whole entry, looked up): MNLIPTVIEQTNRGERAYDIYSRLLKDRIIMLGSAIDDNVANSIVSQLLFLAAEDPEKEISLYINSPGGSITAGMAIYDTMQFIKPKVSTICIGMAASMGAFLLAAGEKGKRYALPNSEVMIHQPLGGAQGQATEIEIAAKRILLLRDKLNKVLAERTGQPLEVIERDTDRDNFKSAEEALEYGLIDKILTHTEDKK
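ClpP 10 microg/mL final, pH 8 Tris/KCl buffer with BSA, glycerol, Tween-20; compound pinned in; FRET-FV substrate; RT 20 min; Ex320/Em430; ΔFRET vs ADEP 5.8 microM, DMSO, no enzyme.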
Rango release inh: prevents RanGTP from dissociating the Rango-importin beta complex. O95149+P62826. Biochemical FRET Rango-importin beta, RanGTP-induced dissociation. Potency, µM (titrated, usually from 46.1 µM), without a hit: at the highest dose activity change, negative = inhibition. hit rate 0.071% among 340,000; note: % of control where 0% means no effect; nearly all actives have a fitted effect of over 45% in size
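Rango (0.1 uM)–importin beta (0.25 uM) complex; RanGTP-RCC1 trigger; 45 min RT; CFP/YFP FRET read.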
Rango-impB inh: Rango-importin beta binding inhibition. Q14974. Rango CFP/YFP FRET sensor + importin beta, 45 min. Potency, µM (top dose mostly 92.2 µM), without a hit: top-dose inhibition of complex formation. hit rate 0.031% among 340,000;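 note: 0% = DMSO wells and 100% = buffer wells lacking importin beta; nearly all actives have a fitted effect of over 15% in size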
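FRET biosensor Rango (snurportin 1 IBB between N-terminal EYFP and C-terminal Cerulean), 50 nM in PBS/1 mM DTT/0.02% Tween-20/0.1% BSA, preincubated 5 min RT with compound; 0.125 microM importin beta added, 45 min RT, CFP/YFP FRET ratio read.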
Active calls of the source: *; ? = inconclusive; . = not tested or not shown; ! = a repeat was not active; [ ] = another dose, or the depositor's remark. Unless noted, calls come from the whole dose curve. Potency is the fitted concentration of half-maximal effect.

SMILES | PTAP TSG101 blk | TDP1 block | ALOX12 inh | ClpP mod | Rango release inh | Rango-impB inh
CCCSc1nnc(NC(=O)CSc2sc3c(O)cc(=O)[nH]c3c2C#N)s1 | -1% | 0% | 50µM* | . | -15% | -1%
Cc1ccc(-c2nn3c(CCCC(=O)O)nc4ccccc4c3nc2=O)cc1 | . | . | -3% | . | . | .
O=C1c2ccccc2OC2(C=Cc3ccccc3O2)N1Cc1ccccc1 (stereo not drawn) | -2% | 1% | 0% | -4% | -3% | -1%
COc1ccc(NC(=S)NNc2ccc(S(=O)(=O)Nc3ccccc3C(=O)O)cc2[N+](=O)[O-])cc1 | -9% | . | 7.9µM* | 1% | 20% | 2%
Cc1nc(CN2Cc3nc(-c4cn[nH]c4)ccc3OCC2=O)cs1 | . | . | 14%[176 µM] | . | . | .
CCc1ccc(CNC(=O)c2ccc3c(c2)c(C)c(C)n3Cc2ccccc2)cc1 | . | 5% | -18% | 25µM* | . | .
O=C(Cc1ccccn1)N1CCC2(C1)C(=O)N(CCc1ccccc1)c1ccccc12 (stereo not drawn) | . | . | 15% | . | . | .
COC(=O)C1=C(C)Nc2nc3ccccc3n2C1c1ccccc1 (stereo not drawn) | . | . | 13% | . | . | .
CCOC(=O)c1c(NC(=O)c2ccccc2C)sc2c1CC(C)(C)OC2 | -4% | -2% | ? | ? | 12% | 0%
COc1ccc(O)c(C2Nc3ccccc3C(=O)N2Cc2ccccc2)c1 (stereo not drawn) | . | 1% | . | . | . | .
CN(C)CCCN=Cc1c(O)n(Cc2ccccc2)c(=O)c2ccccc12 | -2% | 2% | 130% | 25µM* | -10% | 0%
Cc1cccc(NC(=O)c2ccccc2Br)n1 | -3% | 5% | ? | -2% | 18% | -5%
CCN1CCN(C(=O)c2ccc(Cn3c(=O)[nH]c4cc(OC)c(OC)cc4c3=O)cc2)CC1 | -7% | 2% | -4% | 16µM* | -16% | -2%
COc1cc2c(cc1NC(=O)COc1ccc(Br)cc1)oc1ccccc12 | . | . | -22% | ? | . | .
CCc1nc(NCc2ccc3c(c2)OCO3)c2oc3ccccc3c2n1 | -3% | 5% | ? | -11% | -8% | 0%
CC(=O)N1CCC(C(=O)N2CCC3(CC2)NC(=O)N(c2cccc(Cl)c2)N3)CC1 | . | . | 1.3µM* | . | . | .
CCOc1ccc(/C=C2\SC(=S)N(C(C(=O)O)c3ccccc3)C2=O)cc1OC (stereo not drawn) | 0% | . | 16µM* | 1% | -25% | ?
O=C(c1cnccn1)N1CC(=O)N2[C@@H](CO)[C@H](c3ccc(Br)cc3)[C@@H]2C1 | . | . | 10µM* | . | . | .
Cc1ccc(CSc2nc3cccnc3n2Cc2ccc(C(=O)NCc3ccco3)cc2)cc1 | . | 10% | 0% | ? | . | .
Cc1cc(C)nc(N/N=C/c2sccc2C)n1 | -4% | -5% | 12% | . | -1% | 0%
C=CCc1cccc2cc(C(=O)NC)c(=O)oc12 | -4% | 2% | -5% | 22µM* | -10% | -1%
COc1ccc(/C=C/C(=O)OCc2cc(=O)oc3c(C)c(C)ccc23)cc1OC | . | . | 2% | . | . | .
Cc1ccc(CNC(=O)c2ccc(Cn3c(SCc4ccc(F)cc4)nc4cccnc43)cc2)o1 | . | 4% | -3% | 28µM* | . | .
O=C1OC(CN(Cc2ccccc2)Cc2ccccc2)CN1N=Cc1ccc([N+](=O)[O-])o1 (stereo not drawn) | -6% | . | 13µM* | . | 3% | 3%
CCN1C(=O)[C@H]2[C@@H](c3ccc(-c4cccc(Cl)c4)c(OC)c3)N3CCC[C@@]3(C(=O)OC)[C@H]2C1=O | -2% | 0% | 50µM* | 4% | -11% | -3%
SMILES | PTAP TSG101 blk | TDP1 block | ALOX12 inh | ClpP mod | Rango release inh | Rango-impB inh
CC[C@H](NC(=O)[C@@H](Cc1ccccc1)NC(=O)[C@H]1O[C@@H](n2ccc(=O)[nH]c2=O)[C@H](O)[C@@H]1O)c1ccccc1 | . | . | -12% | . | . | .
COc1ccc(/C=N/S(=O)(=O)c2cccs2)cc1 | -6% | 5% | 2% | 1% | 0% | -3%
O=C(NC(=S)Nc1ccc2[nH]c(=O)[nH]c2c1)c1ccccc1F | -4% | 2% | -11% | 3% | 18% | -3%
CC(Oc1ccc(Br)cc1)c1nc2c3ccccc3nc(=S)n2[nH]1 (stereo not drawn) | -4% | 9% | 3.5µM* | 2% | -6% | 0%
CN(Cc1ccc(C(=O)NC2CC2)cc1)C(=O)/C=C/c1cccc(C(F)(F)F)c1 | . | . | -34% | . | . | .
CCCCNC(=O)c1cnc2sc(N3CCCCCC3)nn2c1=O | . | 8% | -19% | 25µM* | . | .
Fc1ccccc1-c1nc(NCCCN2CCOCC2)c2ccccc2n1 | 2% | -3% | -13% | -5% | 12% | -5%
COc1ccc(-c2[nH]nc3c2C(c2ccc4c(c2)OCO4)CC(=O)O3)cc1 (stereo not drawn) | . | . | 45µM* | . | . | .
COCCOCC1(CNC(=O)C2CC2)C[C@@H](O)[C@@H](O)C1 (stereo partly drawn) | . | . | 31%[176 µM] | . | . | .
CCN1C(=O)c2cccc3c(Cl)ccc(c23)C1=O | 0% | -3% | -2% | -2% | -6% | 1%
COc1ccc(/C=N/NC(=O)c2nn(-c3ccc(Cl)cc3)c(=O)c3c(N)scc23)cc1 | 0% | -2% | 7.9µM* | -1% | -16% | ?
CC(=O)c1ccc(OCc2coc(-c3cccc(F)c3)n2)cc1 | . | . | 45µM* | . | . | .
COc1ccc(C(=O)N2CCN(C)C(=O)[C@@H]2C)cc1OC1CCN(C(C)=O)CC1 | -1% | 2% | 4% | 32µM* | 8% | 4%
C=C(Cl)CC[N+](C)(C)CC#Cc1ccc(Cl)cc1 | . | . | 0% | . | . | .
Brc1ccc(-c2nnn(Cc3ncc(-c4ccccc4)o3)n2)cc1 | . | . | 7% | . | . | .
COc1ccc(-n2c(N)c(C(=O)NCc3ccco3)c3nc4ccccc4nc32)c(OC)c1 | -2% | 1% | -14% | 11µM* | ? | ?
Clc1ccccc1COc1ccc(/C=N/n2cnnc2)cc1 | -2% | 79µM* | -13% | -6% | 14% | -2%
COc1ccc2c(c1)OC[C@H]1[C@H]2N2C(=O)CN(Cc3ccc(F)cc3)C(=O)[C@@]2(C)[C@H]1c1ccccc1 | -2% | 2% | 8% | -1% | 1% | 0%
Cc1cc2nc3n(c(=O)c2n1CC(=O)NC(C)c1ccccc1)CCCCC3 (stereo not drawn) | . | . | 7% | . | . | .
O=c1c(Cl)c(O)c2cccc3c4ccccc4n1c23 | -5% | 5% | -32% | 14µM* | -12% | 2%
Cn1c(N2CCOCC2)nc(-c2ccccc2)c1-c1ccccc1 | -10% | 9% | 2% | 11µM* | 5% | -2%
Cc1ccc(CN2CCC3(CC2)COc2ccccc2CN3)cc1 | . | . | 16%[176 µM] | . | . | .
O=C(CCl)N1c2ccccc2Sc2c1ccc1ccccc21 | -1% | . | 35µM* | -1% | ? | ?
COc1ccc(COc2ccccc2C#N)c(Br)c1OC | . | . | -1% | . | . | .
COC(=O)c1cc(OC)c(OC)cc1NC(=O)Nc1ccc(OC)cc1 | -3% | 1% | 0% | 25µM* | 0% | -2%
O=C(COc1ccc2ccc(=O)oc2c1)NC1CCCCC1 | -4% | 0%[56.1 µM] | ? | 10µM* | -6% | 6%
CCN1CCN(c2nc3ccccc3nc2C(C#N)S(=O)(=O)c2cccc(C)c2)CC1 (stereo not drawn) | . | . | 14µM* | . | . | .
